Out of some 360,000 compounds screened, about 950 (0.26%) were called active. No stated cut-off is given here; in the data, active means inhibition above about 11%; inactive means the rest. Shown is part of a subset that was picked to be rich in actives.
Test: growth loss of phage-infected E. coli, primary screen, RecBCD inhibitor project, absorbance, with phage, HTS (AID 651602)
Details: at 11.9 µM, active compounds read high

SMILES | inhibition
N#CC1=C(N)Oc2c(c(=O)oc3ccccc23)C1c1ccccc1OC(=O)c1cccs1 (stereo not given) | 5.44% (inactive)
Cc1cccc(-n2c(C)nc3cc(C(=O)N4CCC5(CC4)OCCO5)ccc32)c1 | 4.97% (inactive)
CCC1(C)CC(CCNCc2ccc(N(C)C)cc2)(c2ccc(F)cc2)CCO1 (stereo not given) | 4.38% (inactive)
CCc1nnc(NS(=O)(=O)c2ccc(N=Cc3c(O)n(-c4ccccc4)c(=O)[nH]c3=O)cc2)s1 | 11.9% (active)
C/C(=N/O)c1ccc2ccc3ccccc3c2c1 | 1.01% (inactive)
COC(=O)C1=C(c2ccc(OCc3ccccc3)cc2)C[C@@H]2CC[C@H]1N2C(=O)NCc1cccc(F)c1 | 4.61% (inactive)
COc1ccc(N=Cc2c(O)n(C)c(=O)[nH]c2=O)cc1 | 0.79% (inactive)
O=[N+]([O-])c1cnc2ccc3ccccc3c2c1 | 18.9% (active)
O=c1[nH]c(=O)n(-c2ccccc2)c(O)c1C=NC12CN3CN(CN(C3)C1)C2 | 1.36% (inactive)
Cc1ccc(-n2c(-c3ccc([N+](=O)[O-])cc3)nc3ccccc3c2=O)cc1 | 0.89% (inactive)

— PubChem BioAssay AID651602 (The Scripps Research Institute Molecular Screening Center, 2012)
